TDP1 cell CPT = growth inhibition of DT40 Tdp1-/-;hTDP1 cells with camptothecin (screen for TDP1 inhibitors); Potency, µM (doses to about 46.2 µM), inactives show at the highest dose activity change, negative = growth inhibition, most hits filed as inhibitors; chicken DT40 Tdp1-/-;hTDP1 cells + 20 nM CPT, ATP luminescence, 48 h; actives 12% (n = 420,000); also: potency is read from the fitted curve at half-maximal effect; nearly all actives have a fitted effect of over 55% in size
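Chicken DT40 Tdp1-/- cells complemented with human TDP1, 400 cells/well, exposed to compounds plus 20 nM camptothecin for at least 48 h at 37 C; viability read as ATP content by CellTiter-Glo luminescence.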
IL1B secr inh = inhibitors of inflammasome signaling (IL-1 beta secretion); THP-1 LPS/ATP IL-1B secretion, AlphaLISA, 16 h; active compounds read low; AID 743279; actives 4.7% (n = 360,000); activity change, % at 57.5 µM; in the data active = activity change below about -50%; inconclusive = mostly about -30% to -49%
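THP-1 cells pretreated 1 hr with compounds (up to 57.5 uM final), then stimulated with LPS (250 ng/mL final) plus ATP (1.25 mM final); secreted IL-1B measured by AlphaLISA after 16 hr, decreased signal indicating inhibition.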
Giardia kill = Giardia lamblia killing | actives 0.15% (n = 340,000) | AID 540267 | Giardia lamblia trophozoite viability | activity change, % at 7.66 µM, hits read low; in the data active = activity change below about -80%; inconclusive = between about -30% and that limit;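 also: parasites exposed to compound for two days anaerobically before the ATP read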
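Viability, read as ATP luminescence: trophozoites at 100 cells/well, compound added, 48 hrs anaerobic at 37 deg C, then 15-30 min room-temperature development before reading.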
TDP1 inh = blocks human tyrosyl-DNA phosphodiesterase 1 | Q9NUW8 | recombinant TDP1, AlphaScreen DNA substrate cleavage | Potency, µM (doses to about 130 µM), without a hit: top-dose activity change, negative = inhibition, actives largely listed as inhibitors | actives 0.28% (n = 350,000) | AID 485290; also: potency is read from the fitted curve at half-maximal effect; nearly all actives have a fitted effect of over 40% in size
Target sequence (Q9NUW8 whole entry, looked up): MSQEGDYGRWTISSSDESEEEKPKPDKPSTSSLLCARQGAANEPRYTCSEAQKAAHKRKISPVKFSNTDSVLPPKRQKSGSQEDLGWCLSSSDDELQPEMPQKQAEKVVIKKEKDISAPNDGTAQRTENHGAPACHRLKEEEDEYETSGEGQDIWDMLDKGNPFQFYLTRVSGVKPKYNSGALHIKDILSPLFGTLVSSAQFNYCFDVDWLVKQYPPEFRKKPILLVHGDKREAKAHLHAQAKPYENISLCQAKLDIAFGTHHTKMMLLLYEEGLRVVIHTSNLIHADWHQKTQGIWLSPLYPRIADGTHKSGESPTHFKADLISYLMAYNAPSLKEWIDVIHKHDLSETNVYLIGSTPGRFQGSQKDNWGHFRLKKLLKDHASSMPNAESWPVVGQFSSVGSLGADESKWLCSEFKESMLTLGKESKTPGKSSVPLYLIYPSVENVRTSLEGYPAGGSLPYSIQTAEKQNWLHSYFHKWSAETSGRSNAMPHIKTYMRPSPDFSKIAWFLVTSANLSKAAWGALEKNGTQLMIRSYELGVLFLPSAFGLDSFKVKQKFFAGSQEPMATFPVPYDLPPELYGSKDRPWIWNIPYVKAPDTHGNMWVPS
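Compounds were preincubated with Tdp1 (1 nM final) for 15 min at room temperature before substrate (15 nM final) started a 5 min reaction; beads (10 ug/ml final) were then added for 10 min before AlphaScreen detection.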
DT40 TDP1 no CPT = qHTS for Inhibitors of human tyrosyl-DNA phosphodiesterase 1 (TDP1): qHTS in cells in absence of CPT. Potency, µM (top dose mostly 46.2 µM), for inactives: top-dose activity change, negative = growth inhibition, actives largely listed as inhibitors. AID 686978, 2013. DT40 Tdp1-/- hTDP1 cells, no CPT, ATP luminescence, 48 h. actives 15% (n = 420,000); also: potency is read from the fitted curve at half-maximal effect; nearly all actives have a fitted effect of over 55% in size
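A cellular qHTS used chicken DT40 cells lacking endogenous Tdp1 but carrying stably transfected human TDP1. Compounds were applied without camptothecin, and cell growth kinetics were judged by ATP-dependent luminescence after ≥48 hr.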
ELG1 repair inh = blocks ELG1-dependent DNA repair in HEK293T cells. HEK293T ELG1-luciferase reporter, luminescence, 16 h; DNA damage induced by 5-fluorouridine. Potency, µM (series often up to 46.1 µM), for inactives: at the top dose activity change, negative = inhibition, most hits filed as inhibitors. actives 2.3% (n = 330,000). AID 504467; also: potency is read from the fitted curve at half-maximal effect; nearly all actives have a fitted effect of over 55% in size
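In this reporter screen, reduction of luminescence relative to DMSO vehicle indicated activity. Compounds and 5-fluorouridine were added together to 2,000 cells per well, incubated for 16 hr at 37 °C, then developed with ONE-Glo.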
Numbers without * were called inactive; [ ] = remark or other dose. A selection: hits, their analogues and other compounds. The true share with any hit is near 19%. Unless noted, calls follow the shape of the dose curve; as a rule, active = well fitted curve in the direction sought with a large enough effect; inconclusive = small, poorly fitted or top-dose-only effect, or another doubt; inactive = no such curve, though single readings can be large; an effect the other way counts as inactive or inconclusive. % is scaled to controls: 0 for no effect and ±100 for the full control effect.

Results for Nc1ccccc1C(=O)NN=Cc1cccnc1 ?
TDP1 cell CPT: -6%; IL1B secr inh: 44; DT40 TDP1 no CPT: -2%

What do the screens show for `NCC(c1ccccc1Cl)c1c[nH]c2ccccc12` (stereo not given)?
TDP1 cell CPT: 5.2µM*; IL1B secr inh: inconclusive; Giardia kill: -22; TDP1 inh: 4%; DT40 TDP1 no CPT: 13µM*; ELG1 repair inh: -3%

How did CCOc1ccccc1NC(=O)c1cc2c(=O)oc3ccccc3c2s1 do in these assays?
TDP1 cell CPT: -8%; TDP1 inh: 4%; DT40 TDP1 no CPT: -19%

How did CC(=O)c1c(C)[nH]c(C(=O)Nc2nccs2)c1C do in these assays?
TDP1 cell CPT: 12µM*; IL1B secr inh: 20; Giardia kill: 5; TDP1 inh: 4%; DT40 TDP1 no CPT: 13µM*; ELG1 repair inh: inconclusive

How did COC(=O)c1c(-c2c(Cl)cccc2Cl)noc1C(=O)NN do in these assays?
TDP1 cell CPT: 16%; IL1B secr inh: 9; Giardia kill: -17; TDP1 inh: 9%; DT40 TDP1 no CPT: -6%; ELG1 repair inh: 1%

How did O=C1CCCCCC(=O)[C@H](O)C[C@H](c2ccccc2)O1 do in these assays?
TDP1 cell CPT: 3%; IL1B secr inh: 47; DT40 TDP1 no CPT: -10%

Results for O=c1[nH]c(Cc2ccccn2)nc2scc(-c3ccccc3Cl)c12 ?
TDP1 cell CPT: 8%; IL1B secr inh: 45; Giardia kill: 3; TDP1 inh: 10%; DT40 TDP1 no CPT: inconclusive; ELG1 repair inh: inconclusive

How did COc1ccc(C2=NOC(CNC(=S)N3CCOCC3)C2)cc1 (stereo not given) do in these assays?
TDP1 cell CPT: -3%; IL1B secr inh: -6; Giardia kill: 4; TDP1 inh: 4%; DT40 TDP1 no CPT: -3%; ELG1 repair inh: inconclusive

What do the screens show for `Cc1cccc(C)c1Cn1c(C)c(C(=O)NCc2ccccc2C(F)(F)F)sc1=O`?
TDP1 cell CPT: inconclusive; IL1B secr inh: -17; DT40 TDP1 no CPT: inconclusive

How did Cc1cccc(NC(=O)C2CCCN2C(=O)OCc2ccccc2)c1 (stereo not given) do in these assays?
TDP1 cell CPT: -34%; IL1B secr inh: -6; Giardia kill: 4; TDP1 inh: 0%; DT40 TDP1 no CPT: 0.058µM*; ELG1 repair inh: -2%

How did CCCCCCCCCCCCOC(=O)C[N+](C)(C)C do in these assays?
TDP1 cell CPT: 6%; Giardia kill: 6; DT40 TDP1 no CPT: -13%; ELG1 repair inh: -16%

What do the screens show for `COC(=O)c1ccc(CN2C(=O)NC(Cc3c[nH]c4ccccc34)C2=O)cc1` (stereo not given)?
TDP1 cell CPT: inconclusive; IL1B secr inh: 5; Giardia kill: 38; DT40 TDP1 no CPT: inconclusive; ELG1 repair inh: 27%

What do the screens show for `COc1ccc(CNc2ccc3c(c2)ncn3-c2ccccc2OC)cc1`?
TDP1 cell CPT: inconclusive; IL1B secr inh: -91*; Giardia kill: -2; TDP1 inh: 12%; DT40 TDP1 no CPT: inconclusive; ELG1 repair inh: inconclusive

What do the screens show for `O=C(COC(=O)c1ccc(OC(F)(F)F)cc1)Nc1ncccn1`?
TDP1 cell CPT: 21µM*; IL1B secr inh: 4; Giardia kill: 6; TDP1 inh: 22µM*; DT40 TDP1 no CPT: 17%; ELG1 repair inh: 13%

What do the screens show for `Cc1ccccc1-c1cc(C(=O)NCc2cccs2)nn1CC1CC(c2cccc([N+](=O)[O-])c2)=NO1` (stereo not given)?
TDP1 cell CPT: inconclusive; IL1B secr inh: -21; Giardia kill: 12; TDP1 inh: 1%; DT40 TDP1 no CPT: 16µM*; ELG1 repair inh: -8%
